Screening data as filed in PubChem BioAssay.
Rows were chosen to be rich in hits. Some 3.6% of all compounds tested hit in one or more screens of this group.
Anthrax LF inh2 = inhibitors of Bacillus anthracis lethal factor protease; multiplex microsphere protease cleavage assay, LF; AID 588501; 0.12% of 360,000 active; P15917; inhibition, % at 10 µM
Target sequence (P15917 whole entry, looked up): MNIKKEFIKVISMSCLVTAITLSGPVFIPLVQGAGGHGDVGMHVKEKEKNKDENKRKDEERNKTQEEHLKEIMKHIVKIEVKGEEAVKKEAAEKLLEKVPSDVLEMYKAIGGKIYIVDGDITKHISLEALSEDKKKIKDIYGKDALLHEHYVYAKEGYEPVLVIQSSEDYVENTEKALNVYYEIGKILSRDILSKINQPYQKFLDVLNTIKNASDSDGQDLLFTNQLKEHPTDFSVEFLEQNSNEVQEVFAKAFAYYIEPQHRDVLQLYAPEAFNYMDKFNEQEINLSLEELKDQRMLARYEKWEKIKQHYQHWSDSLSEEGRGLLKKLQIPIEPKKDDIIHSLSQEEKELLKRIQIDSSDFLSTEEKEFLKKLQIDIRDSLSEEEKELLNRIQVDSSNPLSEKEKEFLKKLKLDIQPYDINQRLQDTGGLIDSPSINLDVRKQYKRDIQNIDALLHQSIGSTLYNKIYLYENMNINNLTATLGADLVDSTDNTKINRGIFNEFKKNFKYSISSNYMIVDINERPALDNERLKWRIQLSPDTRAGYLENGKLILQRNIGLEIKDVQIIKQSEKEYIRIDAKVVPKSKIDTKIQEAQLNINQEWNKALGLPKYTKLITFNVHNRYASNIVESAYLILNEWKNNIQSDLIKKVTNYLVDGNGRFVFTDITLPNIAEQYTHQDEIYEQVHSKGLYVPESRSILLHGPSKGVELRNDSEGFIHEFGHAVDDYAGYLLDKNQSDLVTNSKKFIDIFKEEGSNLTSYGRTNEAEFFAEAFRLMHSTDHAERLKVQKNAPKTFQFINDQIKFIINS
BoNT-A LC inh2 = blocks Botulinum neurotoxin A light chain protease | multiplex microsphere protease substrate cleavage, flow cytometry | inhibition, % at 10 µM | 0.17% of 360,000 active
Bead autofluor = flagged as autofluorescent in microsphere protease counterscreen | compound autofluorescence counterscreen, microsphere flow cytometry; hits give high values | fluorescence intensity (no concentration beside the values) | 3.1% of 360,000 active | AID 624483; in the data active = fluorescence intensity above about 16000; inconclusive = no clear call, values can overlap the other calls
BoNT-F LC inh = blocks Botulinum neurotoxin F light chain protease; Multiplex microsphere protease cleavage assay, flow cytometry; inhibition, % at 10 µM; 0.22% of 360,000 active; AID 588497; in the data active = inhibition above about 35%, passing the limit was not always enough; inconclusive = no clear call, values can overlap the other calls
MazF activator = activators of E. coli MazEF toxin-antitoxin RNase; P0AE70; FAM/BHQ RNA-DNA oligo cleavage fluorescence, 5 h; activation, % at 20 µM; 0.32% of 350,000 active; AID 504720; in the data active = activation above about 50%
Large screens that a line does not name were inactive. Rule as the data show it, unless noted: active = inhibition above about 30%; inconclusive = no clear call, values can overlap the other calls; inactive = below that.

CCN(CC)S(=O)(=O)c1ccc2nc(SC)sc2c1	Bead autofluor 18930
CS(=O)(=O)N1CCN(C(=O)c2ccncc2)CC1	none
COc1cc2[nH]c(=S)n(NC(=O)c3ccccc3)c(=O)c2cc1OC	Bead autofluor 16796
COc1ccccc1C#Cc1cnc2c(c1)C(=O)N([C@H](C)CO)C[C@@H](C)[C@@H](CN(C)C(=O)c1ccc3c(c1)OCO3)O2	none
O=C(Nc1ccc(Oc2ccccc2)cc1)C1CCCN(c2ncccn2)C1 (configuration not stated)	Bead autofluor 21093
O=C(CCl)NN=C(c1ccccc1)c1ccccc1	MazF activator 59
Cc1nc(-n2[nH]c3c(c2=O)CCCC3)[nH]c(=O)c1Cc1ccccc1	MazF activator 62.8
CCN(CC)S(=O)(=O)c1cccc(NC(=O)CCNC(=O)NC23CC4CC(CC(C4)C2)C3)c1	Bead autofluor inconclusive
COc1cccc(/C(O)=C2\C(=O)C(=O)N(c3ccccn3)C2c2cccc(OC)c2OC)c1 (configuration not stated)	Bead autofluor 21089
O=C(O)c1ccccc1C(=O)OCC1CCC(=NO)CC1 (configuration not stated)	none
CCN(CC)C(=O)CSc1nnc(-c2ccco2)n1N	Bead autofluor 17289
Cn1c(C(=O)N2CCN(c3nc4ccccc4s3)CC2)cc2sccc21	Bead autofluor 19151
O=C(N1CCN(c2ccccc2)CC1)C(F)(F)C(F)F	Bead autofluor 20656
COc1cc2c(C(=O)N3CCN(c4cccc(Cl)c4)CC3)cn(CC(C)C)c(=O)c2cc1OC	BoNT-F LC inh 38
Cc1cc(=O)oc(C)c1C(=O)NCCN1CCOCC1	BoNT-A LC inh2 inconclusive, Bead autofluor 22773
c1ccc(-c2nc(-n3ccnc3)nc(-n3ccnc3)n2)cc1	none
CCc1nc2c(OCc3ccccc3)cccn2c1N(Cc1ccccc1)C(C)=O	none (no result: MazF activator)
CON(C)C(=O)Nc1ccc(Cl)cc1	Bead autofluor 16992
COc1cc(CNn2nnnc2N)cc(Br)c1OCc1c(Cl)cccc1Cl	BoNT-A LC inh2 inconclusive, Bead autofluor 23392
C[C@@H]1CN([C@@H](C)CO)C(=O)c2cc(NC(=O)c3ccccc3)ccc2O[C@@H](C)CCCCO[C@@H]1CN(C)Cc1ccc(C(F)(F)F)cc1	none
Cc1cccc(NC(=O)c2ccc(NCCc3ccccc3)c([N+](=O)[O-])c2)c1	MazF activator 575
Cc1ccc(CSCC(=O)Nc2ccc3c(c2)OCO3)cc1	Bead autofluor 22179
Cc1ccc(OCc2nnc(SCC(=O)O)n2N)cc1	none
NC(=O)Cn1c(=O)n(Cc2ccco2)c(=O)c2c3c(sc21)CCCCC3	BoNT-A LC inh2 inconclusive, Bead autofluor 18631
Cc1ccc(NC(=O)C(c2ccccc2)N(C)C)cc1Cl (configuration not stated)	none
C/C(=C1/SC(N2CC(C)OC(C)C2)=NC1=O)c1ccccc1 (configuration not stated)	Bead autofluor 19965
N#Cc1c(-c2ccc(F)cc2)nc2n(c1=O)CCS2	Bead autofluor 22077
CCN(CC)c1ccc(/C=N/n2c(C)cc(C)cc2=O)cc1	Bead autofluor 19156
CC(=O)Cc1nsc(NC(=O)c2ccc(-c3cc(Cl)ccc3Cl)o2)n1	none
Cc1ccc(-n2c(=O)c(C#N)cc3c(=O)n4cccc(C)c4nc32)cc1	BoNT-A LC inh2 inconclusive, Bead autofluor 20956
Cc1oc(-c2ccccc2F)nc1CN1CCC(C(=O)NCc2cccs2)CC1	Bead autofluor 21985
Cc1ccc(CNS(=O)(=O)c2ccc3c(c2)n(C)c(=O)c(=O)n3C)cc1	none
CC(C)(OC(=O)c1ccc(C#N)cc1)c1cc2ccccc2c(=O)o1	none
O=S(=O)(c1ccccc1)N1CCN(C(=S)NC2CCCC2)CC1	none
CCOC(=O)Cc1nnc(NC(=O)C(CC)Sc2nc(C)cc(=O)[nH]2)s1 (configuration not stated)	none
CN(/C=C/C(=O)C(F)(F)F)Cc1ccccc1	Bead autofluor 24286
Cc1nn(Cc2ccc(Cl)c(Cl)c2)c(C)c1NC(=O)c1noc2c1CCCCC2	BoNT-A LC inh2 inconclusive, Bead autofluor 17489
COc1cc(CC(=O)Nc2nccs2)cc(OC)c1OC	BoNT-A LC inh2 inconclusive, Bead autofluor 22884
O=C(NC1CCCCC1)n1c(=O)oc2ccccc21	Bead autofluor 23174
O=C(NC(=S)Nc1ccc(CN2CCOCC2)cc1)c1ccc(-c2cccc(Cl)c2)o1	none
CN(Cc1nc2ccccc2c(=O)[nH]1)C(=O)c1ccc(S(=O)(=O)N2CCCC2)cc1	none
COc1ccccc1N(C)S(=O)(=O)c1ccc(C)c(C(=O)N2CCCCCC2)c1	none
Cc1ccc(Cn2c(=O)c3ccccc3n3c(SCC(=O)N4CCCCC4C)nnc23)cc1 (configuration not stated)	BoNT-A LC inh2 inconclusive, Bead autofluor 19920
Cc1ccc2nc(SC(C)C(=O)N3CCOCC3)[nH]c2c1 (configuration not stated)	none
O=C(CN1C(=O)NC2(CCCc3ccccc32)C1=O)c1ccccc1F (configuration not stated)	none
COc1ccccc1N(CC(=O)Nc1ccccc1C)S(C)(=O)=O	none
Cc1[nH]c(=O)sc1C(=O)NCc1ccc([N+](=O)[O-])cc1	none (no result: MazF activator)
CC(NC(=O)C(Cc1ccccc1)n1cccc1)c1ccccc1 (configuration not stated)	none
O=C(Nc1nnc(/C=C/c2ccccc2)s1)c1ccco1	BoNT-F LC inh inconclusive
Cc1cc(Cl)ccc1OCC(=O)OCC(=O)NC1CCS(=O)(=O)C1 (configuration not stated)	none
COc1ccc(C(=O)Nc2n[nH]c(-c3ccncc3)n2)cc1	Bead autofluor 18001
COc1ccc2nc(NC(=O)CSc3nc(SC)ns3)sc2c1	none
N#C/C(=C\c1c(Cl)cccc1Cl)c1nc2ccccc2o1	BoNT-F LC inh 49.1
Cc1cccc(C(=O)OCC(=O)N2CC(=O)Nc3ccccc32)c1C	none
CCC(c1nnnn1-c1ccc2c(c1)OCCO2)N1CCN(c2ccc(C(F)(F)F)cc2[N+](=O)[O-])CC1 (configuration not stated)	none (no result: MazF activator)
COc1ccc(CC(=O)NCCN2CCOCC2)cc1	none
O=C(Nc1ccccc1)C1CCCCC1	BoNT-A LC inh2 inconclusive, Bead autofluor 21764
O=C(COc1ccc2ccc(=O)oc2c1)Nc1c(Cl)cccc1C(F)(F)F	none
O=C(Nc1ccc2c(c1)OCO2)c1cc(-c2ccncc2)nc2ccccc12	none
C[C@@H]1CN([C@H](C)CO)C(=O)c2cc(Br)cnc2O[C@H]1CN(C)C(=O)Nc1ccc2c(c1)OCO2	none
Cc1ccccc1C(=O)N1CCC(C(=O)Nc2ccccc2N2CCCC2)CC1	none
CCCCc1cc(=O)oc2c(CN3CCCC3)c(O)ccc12	Bead autofluor 20462
CCCCN1C(=O)C(CC(=O)NCCCCc2ccccc2)CC(C(=O)N(C)C)=C1C (configuration not stated)	none
CC(OC(=O)CCN=C1NS(=O)(=O)c2ccccc21)C(=O)Nc1ccc(F)c(F)c1F (configuration not stated)	Anthrax LF inh2 inconclusive, BoNT-A LC inh2 inconclusive, Bead autofluor inconclusive, BoNT-F LC inh inconclusive
CN1CCN(/C=N/C2=C(C#N)C(c3ccccc3)C3=C(CC(C)(C)CC3=O)O2)CC1 (configuration not stated)	Bead autofluor 22390
O=C(/C=C\c1ccc(-c2ccccc2)o1)c1ccccc1	BoNT-A LC inh2 66
O=c1cc(N2CCN(c3ccccc3)CC2)[nH]c(=O)n1Cc1ccc(F)cc1	none
